# In PubChem BioAssay (NCI):
# This is part of a sample that, as a whole, favours compounds with a hit. Of some 83,000 tested, about 20% had one in any assay.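 Single-concentration screen, 48 h exposure, 96-well plates. Endpoint: percent growth. Below 10 = active.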 The source made the active and inactive calls.
# Test system: MDA-MB-468 breast
# Assay: NCI-60 one-dose screen, 48 h (100 = growth as untreated, 0 = no growth, -100 = all killed)
# Conditions: 10 µM unless noted
row,SMILES,growth
1,O=C1/C(=C\c2cccn2Cc2ccc(Cl)cc2)c2ccccc2N1c1c(Cl)cccc1Cl,-27.9% (active)
2,CCCCCCC12CCC(=O)N1CCc1cncn12 (stereo not given),85% (inactive)
3,O=S(=O)(O)C(Nc1ccccc1)c1ccccc1 (stereo not given),92.7% (inactive)
4,O=C(COc1ccccc1)N1N=C(c2ccc(Cl)cc2)CC1c1c[nH]c2ccccc12 (stereo not given),85.7% (inactive)
5,O=C(Nc1nc2c(C(F)(F)F)cccc2s1)c1cc(Cl)ccc1O,-10.5% (active)
6,CC(C)N(CCOc1cccc(-c2nc3sccn3c2-c2ccnc(S(C)(=O)=O)n2)c1)C(C)C,-2.25% (active)
7,CN1CCN(c2nc(-c3csc(-c4cccs4)n3)cc3ccccc23)CC1,20.3% (inactive)
8,N#CC1(O)CCCCC1,108% (inactive)
9,CC[C@@H](C(=O)[C@H](C)[C@H](O)[C@@H](C)[C@H]1O[C@H]([C@@H](CC)C(=O)N(CC)CC)CC[C@H]1C)C1O[C@]2(C=C[C@@H](O)[C@]3(CC[C@@](C)([C@H]4CC[C@](O)(CC)[C@H](C)O4)O3)O2)[C@H](C)C[C@@H]1C (stereo not given in full),-18.3% (active)
10,O=C(CC(C(=O)c1ccccc1)N1CCN(Cc2ccccc2)CC1)c1ccccc1 (stereo not given),70.1% (inactive)
11,CCCCCc1ccnc(CC(=O)c2ccc(OC)cc2)c1,65.5% (inactive)
12,CC(C)Oc1nc2c(c(=O)n(C)c(=O)n2C)n1C,109% (inactive)
13,CCN(CC)CCCOCCCNc1cc(OC)cc2cccnc12,-6.79% (active)
14,COc1cc(C)cc2oc3oc(=O)c(C(=O)c4cc5cc(Br)ccc5o4)cc3c(=O)c12,107% (inactive)
15,CCCCCCCC1(C)NC(=O)NC1=O (stereo not given),115% (inactive)
16,CCCCCCN(CCCCCC)CCC(=O)Nc1ccc(S(=O)(=O)c2ccc(NC(=O)CCN(CCCCCC)CCCCCC)cc2)cc1,92.9% (inactive)
17,CNC(=O)Nc1ccc(-c2nc(N3CCOCC3)nc3c2cnn3C2CCOCC2)cc1,-34.4% (active)
18,O=C1OCC2=C1C(c1ccc3c(c1)OCO3)CC(=O)N2c1cccc(Cl)c1 (stereo not given),88.1% (inactive)
19,CSc1nc2nc3c(c(-c4ccc(C)cc4)c2c(=O)[nH]1)CN(C)C/C3=C\c1ccc(C)cc1,74.7% (inactive)
20,C[C@H](CCC(=O)NCc1ccc(C(=O)Nc2ccccc2N)cc1)[C@H]1CC[C@H]2[C@@H]3[C@@H](O)C[C@@H]4C[C@H](O)CC[C@]4(C)[C@H]3CC[C@]12C,71.2% (inactive)

row,SMILES,growth
1,Nc1ccc(Br)cn1,93.6% (inactive)
2,O=C1C(Cl)=C(N=Nc2c(Cl)c(O)c3ccccc3c2O)C(=O)c2ccccc21,66.3% (inactive)
3,CCCCNC(=O)NS(=O)(=O)c1ccc(N2N=C(c3ccc(C)cc3C)CC2c2ccc(OC)cc2)cc1 (stereo not given),65.1% (inactive)
4,COc1cccc(N=CNc2cccc(OC)c2)c1,107% (inactive)
5,CC(=O)c1cc2c(N)c(C(=O)Nc3ccccc3)sc2nc1C,24.3% (inactive)
6,NC(=O)c1cccc(-c2ccc(S(=O)(=O)Nc3ccc4c(c3)N(C(=O)C3CC3)CCC4)cc2)c1,-4.85% (active)
7,Clc1ccc2c(NCCCN3CCN(c4nc(-n5ccnc5)nc5ccccc45)CC3)ccnc2c1,106% (inactive)
8,CN(C)CCN1CCN(c2ncccc2C2Nc3ccccc3-n3cccc32)CC1 (stereo not given),109% (inactive)
9,CC(C)C1CCC(C)C(C2(C#N)C(N)=NC(N)=C2C#N)C1=O (stereo not given),107% (inactive)
10,CC(O)C(O)C(O)C(O)C(O)C(=O)NNc1ccccc1 (stereo not given),96.5% (inactive)
11,COc1ccc2cc(-c3cnc4nonc4n3)ccc2c1,-2.09% (active)
12,O=C(CCc1nnc(Cn2cncn2)o1)c1nc2ccccc2[nH]1,104% (inactive)
13,O=S(=O)(NCCCNc1nccc(-c2c(-c3ccccc3)nc3occn23)n1)c1ccc(Cl)cc1,67.1% (inactive)
14,O=C(Nc1nc2ccc([N+](=O)[O-])cc2s1)Nc1ccccc1Cl,58.5% (inactive)
15,C=CC[n+]1c(/C=C/C=C2\N(C)c3ccccc3C2(C)C)sc2ccc(OC)cc21,-5.71% (active)
16,CC1(C)CC[C@]2(C(N)=O)CC[C@]3(C)C(=CC[C@@H]4[C@@]5(C)C/C(=C/c6ccncc6)C(=O)C(C)(C)[C@@H]5CC[C@]43C)[C@@H]2C1,-25.2% [100 µM] (active)
17,CC(C)(C)CC(C)(C)Nc1c(-c2c(O)c3ccccc3oc2=O)nc2sc3ccccc3n12,22.4% (inactive)
18,O=C(Cc1ccc(/C=C/C(=O)c2ncc[nH]2)cc1)Nc1ccc(S(F)(F)(F)(F)F)cc1,52.7% (inactive)
19,CCOC(=O)c1cnc2c(N=Nc3ccc(OC)cc3)c(N)nn2c1N,116% (inactive)
20,C[C@H]1[C@H](OC(=O)CCC(=O)O)O[C@@H]2O[C@]3(C)CC[C@H]4[C@H](C)CC[C@@H]1[C@@]24OO3,29.1% (inactive)
